Out of some 140,000 compounds screened, about 4,300 (3.1%) were called active. Not shown: some 21% with an inconclusive outcome. The list comes from a sample in which actives are over-represented; it also holds similar structures and randomly drawn compounds. Unmarked numbers belong to inactive results.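 The calls were made as follows: active = readout at or below -70, meaning at least 70% loss of cells showing the perinucleolar compartment, a nuclear body marking cancer cells; inconclusive = readout between -30 and a set limit; inactive = the rest.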

In PubChem BioAssay AID2417 (National Center for Advancing Translational Sciences (NCATS), 2010) one finds activity change (PNC), negative = inhibition data, which are given here for 94 molecules.

This experiment is described as follows: High Content Assay for Compounds that inhibit the Assembly of the Perinucleolar Compartment.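 Also: plate controls were DMSO wells for no effect and camptothecin positive control wells for full effect.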 Conditions: PC3M PTB-GFP, PNC prevalence imaging, 16 h; at 10 µM; hits give low values. The method, boiled down:
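PC3M cells stably expressing PTB-GFP, 750–1000 cells/well, treated 16 h at 37 °C with compound (23 nl of library stock), in duplicate. After paraformaldehyde fixation and Hoechst stain, imaged at 20x; PNC prevalence scored by image analysis.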
As for `CC(=O)Oc1cccc(N2C(=O)C3CC=C(Cl)CC3C2=O)c1` (centres undefined), the activity change (PNC), negative = inhibition is -0.248%. With `Nc1ccc(C(=O)OCC(=O)NC2CCCc3ccccc32)cc1[N+](=O)[O-]` (centres undefined), the activity change (PNC), negative = inhibition was -26.5%. For `CC(CC(=O)N1CCN(c2ccccc2)CC1)c1ccccc1` (centres undefined), the activity change (PNC), negative = inhibition was -11.1%. The same measure for `CCCCNS(=O)(=O)c1ccc2nc(SCC(=O)Nc3cc(C)cc(C)c3)[nH]c2c1`: 35.2%; for `O=C(CSc1nc(-c2ccco2)cc(C(F)(F)F)n1)N1CCc2ccccc2C1`: -123% (active). Consider `Cc1cc(C(F)(F)F)nn1-c1nc(-c2ccco2)cc(C(F)(F)F)n1`, for which the activity change (PNC), negative = inhibition is -13%. Take `COc1ccc(N2C(=O)C(CC(=O)Nc3ccc(F)cc3)N(CCc3cccs3)C2=O)cc1` (centres undefined): the activity change (PNC), negative = inhibition is 20.2%.

In the case of `COc1cc(OC)cc(C(=O)NCCSCc2ccco2)c1`, the activity change (PNC), negative = inhibition was -94.6% (active). For the molecule `O=C(/C=C/NCc1ccc(F)cc1)c1ccccc1`, the activity change (PNC), negative = inhibition was -6.98%.

Turning to `CCOC(=O)C1C(=O)C=C(c2ccc(OC)cc2)CC1c1ccco1` (centres undefined), the activity change (PNC), negative = inhibition is 27.1%. With `Cc1ccc(Cn2c(NC(=O)c3ccco3)nc3ccccc32)cc1`, the activity change (PNC), negative = inhibition is 2.65%. For `COc1ccccc1Nc1nc(N)nc(CN(C)C2CCCCC2)n1`, the activity change (PNC), negative = inhibition is -29.7%. For the molecule `Cc1ccc(SCC(=O)Nc2ncc(C)s2)cc1`, the activity change (PNC), negative = inhibition is 34.4%. `Cc1ccc(OCC(=O)N/N=C/c2ccncc2)cc1`: the activity change (PNC), negative = inhibition is 28.2%. On to `Cc1ccc(OC(=O)CCC(=O)Nc2ccc(Br)cc2)cc1`, for which the activity change (PNC), negative = inhibition was -25%.

Take `NS(=O)(=O)c1ccc(NC(=O)COC(=O)C2(c3ccc(F)cc3)CCCC2)cc1`: the activity change (PNC), negative = inhibition was 50%.

Consider `CCCn1c(C)cc(C(=O)COC(=O)c2c(C)nn(-c3ccccc3)c2C)c1C`, for which the activity change (PNC), negative = inhibition was -22.8%. The same measure for `CCC(C(=O)OCC(=O)Nc1ccc(C(=O)Nc2ccc(OC)cc2)cc1)c1ccccc1` (centres undefined): 12.6%; for `COCCOC(=O)C1=C(C)Nc2nc(C)nn2C1c1ccccc1` (centres undefined): -12.5%; for `CC1Cc2nc(SCC(=O)Nc3ccccc3F)n(C)c(=O)c2S1` (centres undefined): -100% (active). Under `CCOc1ccc(C(=O)NC2CCN(C(=O)Nc3ccccc3OC)CC2)cc1` stands 37.5%; under `COc1ccc(OCC(=O)Nc2nnc(-c3ccco3)s2)cc1`, -113% (active); under `CC1CCCN(CCOCCOc2ccccc2-c2ccccc2)C1` (centres undefined), 40%. As for `O=C(CCc1[nH]c2ccccc2c1Sc1ccccc1)N(CCO)CCO`, the activity change (PNC), negative = inhibition was 85.7%. For `CC(C)(C)NC(=O)c1cccc(NC(=O)Cc2ccc(Br)cc2)c1`, the activity change (PNC), negative = inhibition was -14.3%.

With `CC(NC(=S)Nc1ccc(S(N)(=O)=O)cc1)c1ccc2c(c1)OCO2` (centres undefined), the activity change (PNC), negative = inhibition was -20.3%. `CCOC(=O)c1cccnc1NC(=O)c1ccncc1`: the activity change (PNC), negative = inhibition was -1.7%.

Consider `CCCOC(=O)c1ccc(N2C(=O)c3ccccc3C2=O)cc1`, for which the activity change (PNC), negative = inhibition was -21.8%. As to `CCCCOc1ccc(Cl)cc1CSc1nncn1N`, the activity change (PNC), negative = inhibition is -89.7% (active). Turning to `CC1CN(C(=O)c2ccccc2NS(=O)(=O)c2cccc([N+](=O)[O-])c2)CC(C)O1` (centres undefined), the activity change (PNC), negative = inhibition is 25.2%.

On to `CC(=O)NC(Cc1ccccc1)C(=O)NC1CCN(c2ncccc2[N+](=O)[O-])CC1` (centres undefined), for which the activity change (PNC), negative = inhibition was 23.2%. Regarding `O=C(Cc1ccccc1)NNS(=O)(=O)c1ccc([N+](=O)[O-])cc1`, the activity change (PNC), negative = inhibition was 3.03%.

With `CCCOC(=O)c1[nH]c2c(c1C)C(=O)CC(c1cccs1)C2` (centres undefined), the activity change (PNC), negative = inhibition was -85.9% (active).

As for `CCc1nc(N2CCN(c3nc(C)cc(C)n3)CC2)c2oc3ccccc3c2n1`, the activity change (PNC), negative = inhibition is -21.5%.

Take `Cc1cc(Nc2ccccc2)nc(N)n1`: the activity change (PNC), negative = inhibition was -28.7%. For the molecule `Cc1cccc(C(=O)NCC(=O)OCC(=O)N2CC3(C)CC2CC(C)(C)C3)c1` (centres undefined), the activity change (PNC), negative = inhibition is -3.76%.

On to `CCOC(=O)c1ccc(NC(=O)CSc2nnc(COc3ccccc3OC)n2C)cc1`, for which the activity change (PNC), negative = inhibition is -83.9% (active).

Regarding `COc1ccc(S(=O)(=O)Nc2ccc3oc(C)c(C(C)=O)c3c2)cc1`, the activity change (PNC), negative = inhibition was 56.6%. Consider `CN(c1ccc(C(=O)N2CCc3ccccc3C2)cc1)S(C)(=O)=O`, for which the activity change (PNC), negative = inhibition was -100% (active). For the molecule `O=C(Cc1ccccc1)NNC1CC(=O)N(c2ccc(Br)cc2)C1=O` (centres undefined), the activity change (PNC), negative = inhibition was 6.12%. As to `Cc1cc(C(=O)OCC(=O)Nc2nnc(C(C)C)s2)c2ccccc2n1`, the activity change (PNC), negative = inhibition was 3.82%. For the molecule `COc1ccccc1NC(=O)C1=C(C)Nc2ncnn2C1c1ccc(C)o1` (centres undefined), the activity change (PNC), negative = inhibition was -27.1%. `COc1ccc(C)cc1NC(=O)C(Sc1ccccc1)c1ccccc1` (centres undefined): the activity change (PNC), negative = inhibition was -2.98%.

Consider `COc1cccc2c(C)c(C(=O)O)[nH]c12`, for which the activity change (PNC), negative = inhibition is -100% (active).

On to `COc1ccc(C2SCCN2S(=O)(=O)c2ccccc2)cc1OC` (centres undefined), for which the activity change (PNC), negative = inhibition was -9.05%. The same measure for `Cc1cccc(NC(=O)c2sc(-c3ccccc3)nc2-c2ccc([N+](=O)[O-])cc2)c1`: -100% (active); for `CC1(C)CC(=O)C(N=Nc2ccc(S(=O)(=O)N3CCCCCC3)cc2)=C(O)C1`: 24.1%.

With `O=S(=O)(NCCSc1ccccn1)c1ccc(Cl)cc1`, the activity change (PNC), negative = inhibition was 47.1%. `O=C(CN1C(=O)c2cccc3cccc(c23)C1=O)N1CCCCC1`: the activity change (PNC), negative = inhibition is -26%. Under `CC(C)C(=O)NC(NC(=S)NC1CCS(=O)(=O)C1)C(Cl)(Cl)Cl` (centres undefined) stands -100% (active); under `CCOC(=O)C1C(=O)NCC1c1ccccc1` (centres undefined), -16.9%; under `CCCCCCCCCOC1OC(CO)C(O)C(O)C1NC(C)=O` (centres undefined), -8.39%. Consider `CNc1nc(SC)nc(N(C#N)CC(=O)OC)n1`, for which the activity change (PNC), negative = inhibition was -100% (active). `COC(=O)/C(C#N)=C/c1occc1C`: the activity change (PNC), negative = inhibition was 11.3%.

On to `Cc1ccc(NC(=O)c2cccs2)cc1S(=O)(=O)N(C)C`, for which the activity change (PNC), negative = inhibition is 22.8%.

As for `CCCCN1C(=O)c2ccc(C(=O)Nc3ccc(S(=O)(=O)N(C)C)cc3)cc2C1=O`, the activity change (PNC), negative = inhibition was -17.6%. `CCOC(=O)Cc1csc(NC(=O)CSc2ccc(Br)cc2)n1`: the activity change (PNC), negative = inhibition was 34.9%. Under `Cn1c(=O)c(Sc2ccc(Cl)cc2)c(O)c2ccccc21` stands -25.4%; under `COc1ccc(C(=O)NNC(=S)NC(=O)c2ccccc2[N+](=O)[O-])cc1`, -4%; under `O=C(CN1CCN(S(=O)(=O)c2ccc(F)cc2)CC1)Nc1ccccc1F`, -12%.

`CC(O)c1nc2ccccc2n1Cc1ccc([N+](=O)[O-])cc1` (centres undefined): the activity change (PNC), negative = inhibition is 9.78%.

For `COc1ccc(NC(=O)c2c(SC)nsc2SC)cc1`, the activity change (PNC), negative = inhibition is -6.12%. On to `CCOC(=O)C(C)Sc1nc2ccccc2c(=O)n1CC1CCCCC1` (centres undefined), for which the activity change (PNC), negative = inhibition was 0.699%. Take `O=C(/C=C/c1cccc([N+](=O)[O-])c1)NCCSCc1ccco1`: the activity change (PNC), negative = inhibition is -113% (active). For `CC(=O)N1c2ccccc2N(Cc2ccc([N+](=O)[O-])cc2)C(=O)C1(C)C`, the activity change (PNC), negative = inhibition was 13.5%. In the case of `COc1cc(C)nc(N2CCCC(C(=O)NCC(C)C)C2)n1` (centres undefined), the activity change (PNC), negative = inhibition is -100% (active). The same measure for `Cc1cnc(C(=O)OCC(=O)Nc2ccc(Cl)cc2Cl)cn1`: 261%; for `COc1cc(/C=N/NC(=O)Nc2ccccc2)ccc1OCCOc1ccccc1C`: -16.5%; for `Cc1cc(C(=O)COc2ccccc2[N+](=O)[O-])c(C)n1-c1cccc(S(=O)(=O)N2CCOCC2)c1`: 101%.

In the case of `CC(OC(=O)c1ccccc1N1C(=O)C2C3CCC(C3)C2C1=O)C(=O)c1ccccc1` (centres undefined), the activity change (PNC), negative = inhibition is -15.7%.

Turning to `O=C(Nn1c(-c2ccc(Cl)cc2)nc2ccccc2c1=O)c1cccnc1Cl`, the activity change (PNC), negative = inhibition was 8.85%. Regarding `COc1ccc(NC(=O)c2ccc(C#CC(C)(C)O)cc2)cc1`, the activity change (PNC), negative = inhibition is -12.4%. Take `Cc1ccc(C)c2[nH]c(=O)c(CCNC(=O)c3cccs3)cc12`: the activity change (PNC), negative = inhibition is 36.1%. Turning to `COC(=O)C1=C(C)N(C)C(C)=C(C(=O)OC)C1c1cccc(Br)c1`, the activity change (PNC), negative = inhibition is 20%. Take `Cc1ccc2c(c1)C1CN(C)CCC1N2C(=O)c1ccccc1NS(=O)(=O)c1ccc(F)cc1C` (centres undefined): the activity change (PNC), negative = inhibition was -99.6% (active). With `O=C(NCCNc1ccc([N+](=O)[O-])cc1)c1cccc2c(Br)cccc12`, the activity change (PNC), negative = inhibition is -86.3% (active).

As to `COc1ccc(C(=O)Nc2ccc(S(=O)(=O)Nc3onc(C)c3C)cc2)cc1OC`, the activity change (PNC), negative = inhibition is 85.8%. Under `CC(C)n1c(SCC(=O)Nc2ccccc2N2CCCCC2)nc2c1c(=O)n(C)c(=O)n2C` stands -24%. Under `COc1ccc(Br)cc1CN(C)CC(=O)Nc1cc(Cl)cc(Cl)c1` stands 5.92%; under `CCCCCOc1ccc(/C=C/C(=O)NCCc2nc3ccccc3[nH]2)cc1OC`, 37%. For the molecule `Cc1c(C(=O)N2CCOCC2)[nH]c2ccc(OCc3ccccc3)cc12`, the activity change (PNC), negative = inhibition is -12.2%. `COc1ccc(NC(=O)c2nc(-n3nc(C)cc3C)ccc2Cl)cc1Cl`: the activity change (PNC), negative = inhibition is -28.2%. The same measure for `CCc1cccc(C)c1NC(=O)COC(=O)Cc1ccsc1`: -6%; for `CCN(CC)c1ccc(C(=O)N/N=C(\C)c2cccc(OC)c2)cc1`: 14.7%. For the molecule `CN1CCN(c2ccc(S(=O)(=O)N3CCCCC3)cc2NC(=O)Cc2ccccc2F)CC1`, the activity change (PNC), negative = inhibition is 41.3%.

Regarding `Cn1cc([N+](=O)[O-])c(C(=O)Nc2cnn(Cc3ccc(F)cc3)c2)n1`, the activity change (PNC), negative = inhibition was -17%. With `CCCc1nc2c([nH]1)C(c1cccnc1)C(C#N)=C(N)O2` (centres undefined), the activity change (PNC), negative = inhibition was 7.34%. Turning to `N#CC1=C(N)N(c2ccccc2)C2=C(C(=O)CCC2)C1c1ccccc1` (centres undefined), the activity change (PNC), negative = inhibition is 5.97%. `CC(=O)Nc1cccc(Oc2cc(C#N)c(C#N)cc2N2CCOCC2)c1`: the activity change (PNC), negative = inhibition was -107% (active). For `CCOc1ccccc1N1CCN(C(=S)Nc2ccc(S(N)(=O)=O)cc2)CC1`, the activity change (PNC), negative = inhibition was -28.8%. The same measure for `CCCc1cc(=O)[nH]c(SCC(=O)N2CCN(S(=O)(=O)c3ccc(C)cc3C)CC2)n1`: -20%; for `Cc1nc(NCCN)c(C#N)c2c1COC(C)(C)C2`: 32.5%; for `CC(C)C[C@H](NC(=O)Nc1cccc(C(F)(F)F)c1)C(=O)O`: -100% (active).

For the molecule `COc1ccc(/C=N/NC(=O)c2ccccc2)cc1OS(=O)(=O)c1ccccc1`, the activity change (PNC), negative = inhibition is 45.9%.
